Experimental data: PubChem BioAssay (EPA / NIEHS)
Records with an inconclusive call do not appear. Active and inactive are the calls of the source. The calls were made as follows: active = hit-call score of the fitted dose curve at least 0.9, where 1 is the maximum; inconclusive = response in the unintended direction; inactive = score below 0.9.

How the values were obtained:
[1] = molecular target: Cellular tumor antigen p53 (Homo sapiens) (UniProt P04637); assay: TOX21_p53_BLA_p2_ratio: Tox21 HCT-116 p53 Agonism Beta-lactamase Assay, Ratio, Phase 2 (AID 2283592)
Cellular tumor antigen p53 (Homo sapiens), sequence (P04637 whole entry, looked up): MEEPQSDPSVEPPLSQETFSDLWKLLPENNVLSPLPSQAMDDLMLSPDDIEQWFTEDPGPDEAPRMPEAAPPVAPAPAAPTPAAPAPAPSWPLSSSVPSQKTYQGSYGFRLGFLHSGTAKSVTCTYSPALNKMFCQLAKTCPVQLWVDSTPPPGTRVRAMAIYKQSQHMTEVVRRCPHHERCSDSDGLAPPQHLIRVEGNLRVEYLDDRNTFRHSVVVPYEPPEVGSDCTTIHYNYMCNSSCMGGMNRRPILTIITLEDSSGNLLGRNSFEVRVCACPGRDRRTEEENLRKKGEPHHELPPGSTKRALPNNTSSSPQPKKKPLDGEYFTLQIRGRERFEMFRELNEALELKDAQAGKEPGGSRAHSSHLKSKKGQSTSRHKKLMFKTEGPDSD
Outline: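 Cleaved-to-uncleaved substrate ratio (460 vs 530 nm) measured in HCT116 cells with an inducible beta-lactamase reporter linked to p53 activity. Compounds incubated 16 h at 37C before 2 h room-temperature CCF4-AM loading.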

[2] = TOX21_p53_BLA_p3_viability: Viability Assessment in the Tox21 HCT-116 p53 Agonism Beta-lactamase Assay, Phase 3 (AID 2283593);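 also: cells exposed to compound for 16 h before reading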
Outline: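 HCT-116 cells (4000/well) rested 5 h at 37C, then got DMSO compounds by pin tool (217-fold dilution) for 16 h at 37C, 5% CO2. After the bla read, CellTiter-Glo was added and luminescence read at 30 min, room temperature.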

[3] = molecular target: Cellular tumor antigen p53 (Homo sapiens) (UniProt P04637); assay: TOX21_p53_BLA_p3_ratio: Tox21 HCT-116 p53 Agonism Beta-lactamase Assay, Ratio, Phase 3 (AID 2283596)
Outline: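 Cells were seeded at 4000/well, rested 5 h at 37C, then dosed with DMSO compound solutions (217-fold dilution) for 16 h. CCF4-AM substrate was loaded for 2 h at room temperature, and the 460/530 nm emission ratio was fitted for gain of signal versus DMSO.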

[4] = molecular target: Cellular tumor antigen p53 (Homo sapiens) (UniProt P04637); assay: TOX21_p53_BLA_p5_ratio: Tox21 HCT-116 p53 Agonism Beta-lactamase Assay, Ratio, Phase 5 (AID 2283599)
Outline: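 HCT-116 cells carrying a p53-inducible beta-lactamase reporter were seeded at 4000 cells/well and dosed after 5 h with compound in DMSO (217-fold dilution). After 16 h at 37C, CCF4-AM substrate was added for 2 h, and the 460/530 nm emission ratio was scored as gain-of-signal versus DMSO.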

[5] = molecular target: Cellular tumor antigen p53 (Homo sapiens) (UniProt P04637); assay: TOX21_p53_BLA_p4_ratio: Tox21 HCT-116 p53 Agonism Beta-lactamase Assay, Ratio, Phase 4 (AID 2283601)
Outline: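 HCT116 cells carrying an inducible beta-lactamase reporter were plated at 4000 cells/well, rested 5 h, then exposed to compounds in DMSO (217-fold dilution) for 16 h at 37C. CCF4-AM substrate was loaded 2 h at room temperature; 460/530 nm emission ratio scored gain-of-signal versus DMSO.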

[6] = TOX21_p53_BLA_p5_viability: Viability Assessment in the Tox21 HCT-116 p53 Agonism Beta-lactamase Assay, Phase 5 (AID 2283600)
Outline: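 Viability is taken from cellular ATP content, measured by luciferase luminescence in the same wells after the beta-lactamase ratio read. Cells are seeded at 4000 per well and exposed to DMSO-dissolved compounds, diluted 217-fold, for 16 h.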

THRB (gene 7068) [7] = molecular target: THRB (gene 7068) (UniProt P10828); assay: TOX21_TRB_BLA_Antagonist_Followup_ratio: Tox21 Thyroid Hormone Receptor beta Antagonism Beta-lactamase (BLA) Follow-Up Assay, Ratio (AID 2283958)
THRB (gene 7068), sequence (P10828 whole entry, looked up, the tested form may be a part): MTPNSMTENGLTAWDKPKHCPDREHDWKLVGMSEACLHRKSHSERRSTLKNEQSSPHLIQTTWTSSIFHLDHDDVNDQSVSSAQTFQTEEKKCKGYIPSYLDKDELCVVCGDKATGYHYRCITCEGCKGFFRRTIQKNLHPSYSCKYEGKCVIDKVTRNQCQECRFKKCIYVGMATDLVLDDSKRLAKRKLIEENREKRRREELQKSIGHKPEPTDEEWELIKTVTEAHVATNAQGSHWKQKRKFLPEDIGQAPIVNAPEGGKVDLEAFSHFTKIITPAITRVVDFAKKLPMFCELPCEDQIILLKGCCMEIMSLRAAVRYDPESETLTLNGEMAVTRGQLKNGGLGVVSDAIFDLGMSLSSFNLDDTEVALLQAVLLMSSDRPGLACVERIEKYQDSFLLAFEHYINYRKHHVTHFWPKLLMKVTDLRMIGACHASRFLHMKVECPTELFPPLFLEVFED
Outline: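 Using charcoal-stripped 2% FBS medium, human TRβ-LBD/GAL4 reporter HEK293T cells received test compounds for 18 h. The endpoint is the cleaved-to-uncleaved substrate ratio (460/530 nm).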

[8] = TOX21_TRB_BLA_Antagonist_Followup_viability: Viability Assessment in the Tox21 Thyroid Hormone Receptor beta Antagonism Beta-lactamase (BLA) Follow-Up Assay (AID 2283961)
Outline: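 Cytotoxicity is measured in parallel with the antagonist-mode TRβ beta-lactamase screen, using ATP-coupled luciferase luminescence. Engineered HEK293T cells are treated for 18 h with 11-point compound series in triplicate.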

THRB (gene 7068) [9] = molecular target: THRB (gene 7068) (UniProt P10828); assay: TOX21_TRB_COA_Antagonist_Followup_ratio: Tox21 Thyroid Hormone Receptor beta Antagonism through Coactivator Recruitment Follow-Up Assay, Ratio (AID 2283967)
Outline: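 Coactivator (SRC-2) recruitment to purified GST-TRβ ligand-binding domain is monitored by terbium-to-fluorescein energy transfer, emission ratio 520:495 nm. DMSO wells define 0% and T3 wells 100% activity.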

[10] = molecular target: Retinoic acid receptor RXR-alpha (Homo sapiens) (UniProt P19793); assay: TOX21_TR_RXR_BLA_Antagonist_Followup_ratio: Tox21 Thyroid Hormone Receptor beta Retinoid X Receptor alpha (RXRa) Antagonism Beta-lactamase (BLA) Follow-Up Assay, Ratio (AID 2283972)
Retinoic acid receptor RXR-alpha (Homo sapiens), sequence (P19793 whole entry, looked up, the tested form may be a part): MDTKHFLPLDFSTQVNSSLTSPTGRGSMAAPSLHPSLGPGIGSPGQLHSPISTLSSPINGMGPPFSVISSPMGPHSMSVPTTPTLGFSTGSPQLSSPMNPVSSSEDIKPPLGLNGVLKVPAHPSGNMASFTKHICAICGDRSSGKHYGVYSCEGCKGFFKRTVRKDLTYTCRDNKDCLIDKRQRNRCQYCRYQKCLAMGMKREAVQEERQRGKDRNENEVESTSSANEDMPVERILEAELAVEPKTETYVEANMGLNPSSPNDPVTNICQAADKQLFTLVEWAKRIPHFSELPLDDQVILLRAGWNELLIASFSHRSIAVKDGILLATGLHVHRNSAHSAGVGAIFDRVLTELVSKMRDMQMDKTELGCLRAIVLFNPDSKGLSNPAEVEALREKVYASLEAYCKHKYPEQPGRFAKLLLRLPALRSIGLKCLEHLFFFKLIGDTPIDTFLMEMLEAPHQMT
Outline: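 Antagonist mode used GAL4 UAS-driven beta-lactamase in HEK293T cells expressing RXRa, treated for 16 h with compound concentration series. Activity was taken from the blue/green (460:530 nm) ratio of cleaved to uncleaved substrate.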

[11] = TOX21_TR_RXR_BLA_Antagonist_Followup_viability: Viability Assessment in the Tox21 Thyroid Hormone Receptor beta Retinoid X Receptor alpha (RXRa) Antagonism Beta-lactamase (BLA) Follow-Up Assay (AID 2283979)
Outline: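 RXRa-UAS-bla HEK293T cells seeded 2,500/well in phenol red-free DMEM with 2% charcoal-stripped FBS, attached 5 h, then exposed to compounds at 11 concentrations in triplicate for 16 h at 37C/5% CO2. Viability read by CellTiter-Glo ATP luminescence; bidirectional fit versus DMSO.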

Measured: AC50

CO[Si](CCCCl)(OC)OC
inactive: [1] | [2] | [3] | [4] | [5]

C[C@]1(Cn2ccnn2)[C@H](C(=O)O)N2C(=O)C[C@H]2S1(=O)=O
inactive: [1] | [2] | [3] | [4] | [5]

O=C1CC2(CCCC2)CC(=O)N1CCNCC1COc2ccccc2O1 (stereo unspecified)
inactive: [1] | [2] | [3] | [4] | [6] | [5]

CC(C)C[C@@H](NC(=O)[C@@H](O)[C@H](N)Cc1ccccc1)C(=O)O
inactive: [1] | [2] | [3] | [4] | [6] | [5]

CO/N=C(\C(=O)N[C@@H]1C(=O)N2C(C(=O)O)=C(CSc3cnns3)CS[C@H]12)c1csc(N)n1
inactive: [1] | [2] | [3] | [4] | [5]

CC1=C(/C=C/C(C)=C/C=C/C(C)=C/C(=O)Oc2c(C)c(C)c3c(c2C)CC[C@@](C)(CCC[C@H](C)CCC[C@H](C)CCCC(C)C)O3)C(C)(C)CCC1
active: [2] 42800 nM
inactive: [1] | [3] | [4] | [5]

O=C(Nc1ccc(/C=C/c2ccc(NC(=O)c3cc(S(=O)(=O)O)c4cccnc4c3O)cc2S(=O)(=O)O)c(S(=O)(=O)O)c1)c1cc(S(=O)(=O)O)c2cccnc2c1O
inactive: [1] | [2] | [3] | [4] | [6] | [5]

CCn1cc(C(=O)O)c(=O)c2cc(F)c(N3CCNCC3)nc21
inactive: [1] | [2] | [3] | [4] | [5]

NCCCC[C@H](N)C(=O)O
inactive: [1] | [2] | [3] | [4] | [5]

O=C(NCN1CCOCC1)c1cnccn1
inactive: [1] | [2] | [3] | [4] | [6] | [5]

O=C(Oc1ccccc1)Oc1ccccc1
inactive: [1] | [2] | [3] | [4] | [6] | [5]

CN(CCCN1c2ccccc2CCc2ccccc21)CC(=O)c1ccc(Cl)cc1
inactive: [1] | [2] | [3] | [4] | [5]

N#Cc1cc2ccccc2c2ccccc12
inactive: [1] | [2] | [3] | [4] | [5]

CC(C)=O
inactive: [1] | [2] | [3] | [4] | [6] | [5]

CC(C)(C)NCC(O)c1ccc(O)c(CO)n1 (stereo unspecified)
inactive: [1] | [2] | [3] | [4] | [6] | [5]

CCCCNc1ccc(C(=O)OCCN(C)C)cc1
inactive: [1] | [2] | [3] | [4] | [6] | [5]

CC[N+](CC)(CC)CCOc1ccc(/C=C/c2ccccc2)cc1
inactive: [1] | [2] | [3] | [4] | [6] | [5]

CC(C)CC(C)(N)C#N (stereo unspecified)
inactive: [1] | [2] | [3] | [4] | [6] | [5]

O=C(O)C(=O)Cc1c[nH]c2ccccc12
inactive: [1] | [2] | [3] | [4] | [6] | [5]

Cc1cc2cc3c(C)cc(=O)oc3c(C)c2o1
inactive: [1] | [2] | [3] | [4] | [5]

CCCOc1ccc2nc(NC(=O)OC)sc2c1
active: [1] 653 nM | [3] 3420 nM | [4] 2750 nM | [5] 1660 nM
inactive: [2] | [6] | THRB (gene 7068) [7] | [8] | THRB (gene 7068) [9] | [10] | [11]

CC(C)(C)C(=O)OCOC(=O)[C@@H]1N2C(=O)[C@@H](NC(=O)[C@H](N)c3ccccc3)[C@H]2SC1(C)C
inactive: [1] | [2] | [3] | [4] | [5]

N=c1nc(N2CCCCC2)cc(N)n1O
inactive: [1] | [2] | [3] | [4] | [5]

CCCCCCCCCCCCCCCCCCO
inactive: [1] | [2] | [3] | [4] | [5]

CCn1nc(C(=O)O)c(=O)c2cc3c(cc21)OCO3
inactive: [1] | [2] | [3] | [4] | [6] | [5]

C/C=C(\C)C=O
inactive: [1] | [2] | [3] | [4] | [6] | [5]

Oc1cn2c(n1)Nc1ccc(Cl)c(Cl)c1C2
inactive: [1] | [2] | [3] | [4] | [6] | [5]

O=C(O)[C@@H]1[C@H]2C[C@H]3c4[nH]c5ccccc5c4CCN3C[C@@H]2CC[C@@H]1O
inactive: [1] | [2] | [3] | [4] | [5]

CC(C(=O)O)c1cccc(Oc2ccccc2)c1 (stereo unspecified)
inactive: [1] | [2] | [3] | [4] | [6] | [5]
